# Test results: PubChem BioAssay (Tox21)
# Results filed as inconclusive are left out. A call without a number means that no potency is given here. Where a structure was tested more than once in an assay, its records may differ in their call. Activity calls are given as the source filed them. Unless noted, calls come from the whole dose curve; as a rule, active = well fitted curve in the direction sought with a large enough effect in the repeat runs; inconclusive = weak or mixed curves; inactive = no such curve, though single readings can be large; an effect the other way counts as inactive or inconclusive.
# Key:
# [1] = qHTS assay to identify small molecule agonists of the RXR signaling pathway - cell viability counter screen (AID 1159529); note: nearly all actives have a fitted effect of over 50% in size; note: potency is the fitted concentration of half-maximal effect
# Method in brief: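 Cell viability is measured by CellTiter-Glo luminescence, 30 min at room temperature, in wells already read for beta-lactamase. Engineered HEK 293T cells (RXR-alpha-UAS-bla) are dosed 16 hr at 37 C. Tetraoctyl ammonium bromide serves as positive control.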
# [2] = qHTS assay to identify small molecule antagonists of the retinoid acid receptor (RAR) signaling pathway - cell viability counter screen (AID 1159551); note: nearly all actives have a fitted effect of over 35% in size
# Method in brief: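 Luminescent ATP quantitation (CellTiter-Glo) gave cell viability in C3RL4 cells exposed to test chemicals for 6 h at 37 C alongside 1 uM final retinol.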
# [3] = qHTS assay to identify small molecule agonists of the retinoic acid receptor (RAR) signaling pathway (AID 1159553); conditions: C3RL4 RARE luciferase reporter, agonist, 6 h; activation: at 73.3 µM (top of the series); note: potency is the fitted concentration of half-maximal effect
# Method in brief: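 Luminescence from a RARE-driven luciferase reporter in C3RL4 cells served as the read-out, measured after 30 min with detection reagent at room temperature. Compounds in DMSO were applied for 6 hr at 37 C following overnight seeding.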
# [4] = qHTS assay to identify small molecule antagonists of the estrogen related receptor (ERR) signaling pathway - cell viability counter screen (AID 1224818);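 note: viability measured after 17.5 h of compound exposure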
# Method in brief: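 Multiplexed counter screen to separate cytotoxic compounds from true ERR modulators. ERR cells received DMSO-dissolved compounds after a 6 h pre-incubation, were exposed 17.5 h at 37 C, then assayed with CellTiter-Fluor fluorescence.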
# [5] = qHTS assay to identify small molecule antagonists of the estrogen related receptor (ERR) signaling pathway (AID 1224819;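 note: luminescence from an ERR-driven luciferase reporter measured with One-Glo reagent; nearly all actives have a fitted effect of over 50% in size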)
# Method in brief: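 Seed ERR cells 2,000/well; rest 6 h at 37 C/5% CO2; pin compounds in DMSO; incubate 18 h at 37 C; add One-Glo; wait 30 min at room temperature; measure luminescence.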
# [6] = qHTS assay to identify small molecule agonists of the estrogen related receptor (ERR) signaling pathway (AID 1224820)
# Method in brief: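 ERR reporter cell line (from NTP), 2,000 cells/well, incubated 6 h before compound addition, then 18 h at 37 C. Luminescence measured 30 min after One-Glo reagent at room temperature.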
# [7] = tested on: estrogen-related receptor alpha (ERRalpha) with PGC-1alpha coactivator, human; test: qHTS assay to identify small molecule antagonists of the estrogen related receptor signaling pathway with the pleiotropic PPARgamma coactivator (PGC) (AID 1224821; calls by dose curve;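 note: lower luminescence signal means antagonism of PGC/ERR signalling; nearly all actives have a fitted effect of over 50% in size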)
# Method in brief: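 PGC/ERR reporter cell line, plated 6 h before compound addition, then exposed 18 h at 37 °C. Luciferase activity read by luminescence 30 min after One-Glo addition; decrease indicates antagonism.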
# [8] = qHTS assay to identify small molecule antagonists of the estrogen related receptor signaling pathway with the pleiotropic PPARgamma coactivator (PGC) cell viability counter screen (AID 1224822;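 note: viability read after 17.5 h compound exposure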)
# Method in brief: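 Cells: PGC/ERR, 2,000/well, 1536-well format. Pre-incubation 6 h, 37 C/5% CO2. Compound exposure 17.5 h, 37 C. Detection: CellTiter-Fluor, 30 min, fluorescence.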
# [9] = qHTS assay to identify small molecule antagonists of the retinoic acid receptor (RAR) signaling pathway (AID 1159552; note: nearly all actives have a fitted effect of over 50% in size; note: potency is the fitted concentration of half-maximal effect)
# Method in brief: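 Quantitative HTS in C3RL4 RARE-luciferase reporter cells. Compounds were added with 1 uM (final) retinol; luminescence was read after 6 hr.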
compound,measurement,setting,value
O=C(O)CCc1nc(-c2ccccc2)c(-c2ccccc2)o1,Potency,[1],inactive
same,Potency,[2],inactive
same,Potency,[3],inactive
same,outcome,[4],inactive
same,outcome,[5],inactive
same,outcome,[6],inactive
same,outcome,[7],inactive
same,outcome,[8],inactive
CC(C)=CCC/C(C)=C/CC/C(C)=C/C(=O)OCC(=O)[C@@]1(O)CC[C@H]2[C@@H]3CCC4=CC(=O)C=C[C@]4(C)[C@H]3[C@@H](O)C[C@@]21C,Potency,[1],inactive
same,Potency,[2],inactive
same,Potency,[3],inactive
CC(C)(c1ccccc1)c1ccccc1,Potency,[1],inactive
same,Potency,[2],inactive
same,Potency,[9],inactive
same,Potency,[3],inactive
CCC(=O)OC,Potency,[1],inactive
same,Potency,[2],inactive
same,Potency,[9],inactive
same,Potency,[3],inactive
CCOC(=O)c1ccccc1C(=C1C=C(Br)C(=O)C(Br)=C1)c1cc(Br)c(O)c(Br)c1,Potency,[1],inactive
same,Potency,[2],inactive
same,Potency,[9],inactive
same,Potency,[3],inactive
O=C=Nc1cccc(C(F)(F)F)c1,Potency,[2],inactive
COc1cc(C(=O)NC2CCN(C)CC2)ccc1Nc1ncc2c(n1)N(C1CCCC1)CC(F)(F)C(=O)N2C,Potency,[1],31.8 µM (active)
same,Potency,[9],2.5 µM (active)
C[C@@H](CN(C)C)CN1c2ccccc2Sc2ccccc21,Potency,[2],inactive
C=CC(=O)[O-].C=CC(=O)[O-].[Zn+2],Potency,[2],inactive
same,Potency,[9],inactive
CC(=O)Nc1cc(S(=O)(=O)O)cc2cc(S(=O)(=O)O)c(N=Nc3ccccc3)c(O)c12,Potency,[1],inactive
same,Potency,[9],inactive
same,Potency,[3],inactive
COc1ncnc(NS(=O)(=O)c2ccc(N)cc2)c1OC,Potency,[1],inactive
same,Potency,[9],inactive
same,Potency,[3],inactive
CCCCN(CCCC)C(C(N)=O)c1ccc(OC)cc1 (stereo not drawn),Potency,[2],inactive
C=COCC(C)C,Potency,[1],inactive
same,Potency,[9],inactive
same,Potency,[3],inactive
C[C@@]12CCC[C@H]1[C@@H]1CC[C@H]3C[C@@H](O)CC[C@]3(C)[C@H]1CC2,Potency,[2],inactive
same,Potency,[9],inactive
COc1ccccc1Oc1c(NS(=O)(=O)c2ccc(C(C)(C)C)cc2)nc(-c2ncccn2)nc1OCCO,Potency,[1],inactive
same,Potency,[9],inactive
same,Potency,[3],inactive
CCCCCCNC(=O)n1cc(F)c(=O)[nH]c1=O,Potency,[1],inactive
same,Potency,[9],inactive
same,Potency,[3],inactive
Cc1cscn1,Potency,[2],inactive
C=C/C(C)=C/C/C=C(\C)CCC=C(C)C,Potency,[2],inactive
C[C@]12CC[C@@H]3c4ccc(O)cc4CC[C@H]3[C@@H]1CC[C@@H]2OC(=O)CCC1CCCC1,Potency,[2],inactive
same,Potency,[9],61.1 µM (active) and inactive
CC1=C(Br)C(=O)C(Br)=C/C1=C(/c1ccccc1S(=O)(=O)O)c1cc(Br)c(O)c(Br)c1C,Potency,[1],inactive
same,Potency,[9],20.8 µM (active)
same,Potency,[3],inactive
CC(C)COCC(CN(Cc1ccccc1)c1ccccc1)N1CCCC1 (stereo not drawn),Potency,[1],19 µM (active)
same,outcome,[4],inactive
same,outcome,[8],inactive
C(=C\c1ccccc1)/c1ccccc1,Potency,[1],inactive
same,Potency,[9],inactive
same,Potency,[3],8.56 µM (active)
Cc1ccc(CO)cc1,Potency,[1],inactive
same,Potency,[9],inactive
same,Potency,[3],inactive
O=c1cc(-c2ccccc2)oc2cc(O)cc(O)c12,Potency,[1],inactive
same,Potency,[9],inactive
same,Potency,[3],0.969 µM (active)
CN1CCCC(CC2c3ccccc3Sc3ccccc32)C1 (stereo not drawn),Potency,[2],inactive
O=[N+]([O-])c1ccc(O/N=C/c2cc(Br)c(O)c(Br)c2)c([N+](=O)[O-])c1,Potency,[2],inactive
